# Several values for one entry are separate records, joined by “and”; a condition that tells them apart may be missing. Equal entries are not always repeated. Records with an inconclusive call do not appear. Activity calls are given as the source filed them. The calls were made as follows, unless noted: active = hit-call score of the fitted dose curve at least 0.9, where 1 is the maximum; inactive = score below 0.9.
# Columns and labels:
# [1] = molecular target: Myc proto-oncogene protein (Homo sapiens) (UniProt P01106); assay: ATG_Myc_CIS: Attagene CIS-FACTORIAL HepG2 Assay for human Myelocytomatosis (Myc) Proto-Oncogene Transcription Factor (AID 2282990); details: HepG2, Attagene cis-reporter transcription factor activity; actives raise or lower the signal
# In short: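 HepG2 cells transiently transfected with multiple cis-promoter-driven reporter transcription units, so endogenous TF activity is read. After 24 h compound exposure, reporter mRNA was quantified by RT-PCR, 6-FAM labelling, HpaI digestion and capillary electrophoresis; bidirectional fit versus DMSO.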
# [2] = ATG_NRF2_ARE_CIS: Attagene CIS-FACTORIAL HepG2 Assay for human Nuclear Factor Erythroid 2 Related Factor 2 (NFR2) response to Antioxidant Response Elements (ARE) (AID 2282992); details: HepG2 Attagene ARE/NRF2 reporter, transcription factor activity; actives raise or lower the signal;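 as to AC50: reporter mRNA level measured by RT-PCR and capillary electrophoresis fluorescence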
# In short: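 Multiplexed reporter mRNA profiling in HepG2 after a 24 h chemical exposure. Curves fitted in both directions relative to DMSO negative control.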
# [3] = ATG_Oct_MLP_CIS: Attagene CIS-FACTORIAL HepG2 Assay for human Octamer-Binding Transcription Factor (Oct) (AID 2282993); details: HepG2 Attagene cis-factorial Oct reporter, mRNA; actives raise or lower the signal
# In short: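 Readout is reporter transcript level from RT-PCR with fluorescent primer extension and capillary electrophoresis, fitted in both directions against DMSO. Transfected HepG2 reporter units report endogenous factor activity after 24 h dosing.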
# [4] = molecular target: Cellular tumor antigen p53 (Homo sapiens) (UniProt P04637); assay: ATG_p53_CIS: Attagene CIS-FACTORIAL HepG2 Assay for human p53 Transcription Factor (AID 2282994); details: HepG2 p53 cis-element reporter, Attagene mRNA; actives raise or lower the signal
# In short: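 Multiplexed reporter mRNA assay in human HepG2 liver cells; cis-regulated units report endogenous factor activity. Values come from bidirectional curve fitting against DMSO negative control after 24 h treatment.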
# [5] = molecular target: human Peroxisome Proliferator-activated Receptor alpha (PPARa), PPARA (gene 5465) (UniProt Q07869); assay: ATG_PPARa_TRANS: Attagene TRANS-FACTORIAL HepG2 Assay for human Peroxisome Proliferator-activated Receptor alpha (PPARa) (AID 2283001; active = hit-call score of the fitted dose curve at least 0.9, where 1 is the maximum;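 as to AC50: potency for gain of reporter signal over DMSO so agonist or activator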)
# In short: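 HepG2 cells transiently transfected with multiplexed GAL4-UAS reporter units and chimeric NR-Gal4 constructs were dosed for 24 h. Reporter mRNA was measured by RT-PCR with fluorescent labelling and capillary electrophoresis; gain of signal fitted against DMSO.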
# [6] = molecular target: Nuclear receptor subfamily 1 group I member 2 (Homo sapiens) (UniProt O75469); assay: ATG_PXR_TRANS: Attagene TRANS-FACTORIAL HepG2 Assay for human Pregnane X Receptor (PXR) (AID 2283008; active = hit-call score of the fitted dose curve at least 0.9, where 1 is the maximum)
# In short: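 Measures mRNA induction of a GAL4-UAS-driven reporter in human HepG2 cells transiently expressing PXR fused to Gal4, following 24 h treatment. DMSO served as negative control and baseline.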
# [7] = molecular target: human Peroxisome Proliferator-activated Receptor delta (PPARd), PPARD (gene 5467) (UniProt Q03181); assay: ATG_PPARd_TRANS: Attagene TRANS-FACTORIAL HepG2 Assay for human Peroxisome Proliferator-activated Receptor delta (PPARd) (AID 2283002; active = hit-call score of the fitted dose curve at least 0.9, where 1 is the maximum)
# In short: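 HepG2 cells transiently transfected with multiplexed GAL4-UAS reporter units and exogenous chimeric NR-Gal4 proteins; 24 h compound exposure. Reporter mRNA measured by RT-PCR, 6-FAM labelling, HpaI digestion and capillary electrophoresis; gain of signal versus DMSO.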
# [8] = molecular target: Peroxisome proliferator-activated receptor gamma (Homo sapiens) (UniProt P37231); assay: ATG_PPARg_TRANS: Attagene TRANS-FACTORIAL HepG2 Assay for human Peroxisome Proliferator-activated Receptor-gamma (PPARg) (AID 2283007; active = hit-call score of the fitted dose curve at least 0.9, where 1 is the maximum)
# In short: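 HepG2 cells are transiently transfected with GAL4-UAS reporter units driven by chimeric NR-Gal4 fusions and dosed for 24 h. Reporter mRNA is quantified by RT-PCR, 6-FAM labelling, HpaI digestion and capillary electrophoresis. Induction is scored against DMSO.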
# [9] = molecular target: human RAR-related Orphan Receptor gamma (RORg), RORC (gene 6097) (UniProt P51449); assay: ATG_RORg_TRANS: Attagene TRANS-FACTORIAL HepG2 Assay for human RAR-related Orphan Receptor gamma (RORg) (AID 2283011; active = hit-call score of the fitted dose curve at least 0.9, where 1 is the maximum)
# In short: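 Transient MRTU transfection of HepG2 (TRANS format, exogenous NR-Gal4 chimera). 24 h dosing. Total RNA → oligo(dT) RT → PCR → 6-FAM labelling → HpaI cut → CE. Gain vs DMSO.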
# [10] = molecular target: human Retinoic Acid Receptor beta (RARb), RARB (gene 5915) (UniProt P10826); assay: ATG_RARb_TRANS: Attagene TRANS-FACTORIAL HepG2 Assay for human Retinoic Acid Receptor beta (AID 2283004; active = hit-call score of the fitted dose curve at least 0.9, where 1 is the maximum)
# In short: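 Readout is reporter mRNA induction: RNA reverse-transcribed, PCR-amplified, FAM-labelled, HpaI-cut and resolved by capillary electrophoresis. Transiently transfected HepG2 cells carrying exogenous NR–Gal4 chimeras were dosed for 24 h; activity fitted upward relative to DMSO.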
# [11] = molecular target: human Retinoic Acid Receptor gamma (RARg), RARG (gene 5916) (UniProt P13631); assay: ATG_RARg_TRANS: Attagene TRANS-FACTORIAL HepG2 Assay for human Retinoic Acid Receptor gamma (RARg) (AID 2283009; active = hit-call score of the fitted dose curve at least 0.9, where 1 is the maximum)
# In short: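 HepG2, RARg-GAL4 TRANS system, 24 h exposure; reporter mRNA by RT-PCR + CE fluorescence; increase over DMSO.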
# [12] = molecular target: human RAR-related Orphan Receptor beta (RORb), RORB (gene 6096) (UniProt Q92753); assay: ATG_RORb_TRANS: Attagene TRANS-FACTORIAL HepG2 Assay for human RAR-related Orphan Receptor beta (RORb) (AID 2283010; active = hit-call score of the fitted dose curve at least 0.9, where 1 is the maximum)
# In short: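 In this TRANS-format test, human HepG2 cells express chimeric NR-Gal4 fusion proteins driving GAL4-UAS reporters. After 24 h dosing, reporter transcripts are measured by fluorescent RT-PCR/capillary electrophoresis, with DMSO as negative control.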
# [13] = BSK_3C_TissueFactor: BioMAP Diversity Plus: 3C Assay for Tissue Factor Biomarker Activity (AID 2282997); details: BioMAP 3C HUVEC, tissue factor biomarker readout; actives raise or lower the signal
# In short: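 Human vascular primary cells (umbilical vein endothelium) received test chemical; Tissue Factor was determined by ELISA at 24 h, and both gain and loss of signal versus DMSO were fitted.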
# [14] = BSK_3C_uPAR: BioMAP Diversity Plus: 3C Assay for Urokinase-type plasminogen activator receptor (uPAR) Biomarker Activity (AID 2282998); details: BioMAP 3C HUVEC, uPAR biomarker ELISA; actives raise or lower the signal
# In short: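 Cell-surface uPAR on HUVEC (3C system) read by ELISA at 24 h post-treatment, with DMSO as baseline and fitting in both directions. Parallel cultures stained with SRB to flag overt cytotoxicity.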
# [15] = BSK_3C_VCAM1: BioMAP Diversity Plus: 3C Assay for Vascular cell adhesion molecule 1 (VCAM1) Biomarker Activity (AID 2282999); details: BioMAP 3C HUVEC, VCAM1 ELISA, cytokine-stimulated; actives raise or lower the signal
# In short: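 Human umbilical vein endothelial cells were dosed with compound for 24 h, after which cell-surface VCAM-1 was quantified by ELISA. Bidirectional curve fitting used DMSO as negative control and activity baseline.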
# [16] = BSK_4H_Eotaxin3: BioMAP Diversity Plus: 4H Assay for Eotaxin 3 Biomarker Activity (AID 2283000); details: primary human endothelial cells (HUVEC); actives raise or lower the signal
# In short: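 Readout is Eotaxin-3 (CCL26) level by ELISA in primary human umbilical vein endothelial cells harvested 24 h after chemical exposure; activity fitted in both directions against DMSO control.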
# [17] = read-out: Intercellular Adhesion Molecule 1 (ICAM1), ICAM1 (gene 3383); assay: BSK_3C_ICAM1: BioMAP Diversity Plus: 3C Assay for Intercellular Adhesion Molecule 1 (ICAM1) Biomarker Activity (AID 2283003); details: primary human endothelial cells (HUVEC); actives raise or lower the signal
# In short: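 Human vascular endothelial primary cells, 3C conditions, 24 h treatment. ICAM-1 by ELISA.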
# [18] = BSK_3C_Proliferation: Cell Proliferation Assessment in the BioMAP Diversity Plus: 3C Assay (AID 2283006); details: primary human endothelial cells (HUVEC);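 also: potency may reflect either rise or fall in cell number versus DMSO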
# In short: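 Proliferation of human vascular endothelial primary cells after 48 h dosing, quantified as SRB-stained protein at 560 nm relative to DMSO.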
# [19] = molecular target: Retinoic acid receptor alpha (Homo sapiens) (UniProt P10276); assay: ATG_RARa_TRANS: Attagene TRANS-FACTORIAL HepG2 Assay for human Retinoic Acid Receptor alpha (RARa) (AID 2283005; active = hit-call score of the fitted dose curve at least 0.9, where 1 is the maximum)
# In short: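 HepG2 cells transiently transfected with multiple reporter units expressing chimeric RARα-GAL4 fusion, with GAL4-UAS-driven reporters. After 24 h compound exposure, reporter mRNA induction quantified by RT-PCR and capillary electrophoresis with fluorescent labeling; gain-of-signal fitted relative to DMSO control.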
# Sequence of Myc proto-oncogene protein (Homo sapiens) (P01106 whole entry, looked up): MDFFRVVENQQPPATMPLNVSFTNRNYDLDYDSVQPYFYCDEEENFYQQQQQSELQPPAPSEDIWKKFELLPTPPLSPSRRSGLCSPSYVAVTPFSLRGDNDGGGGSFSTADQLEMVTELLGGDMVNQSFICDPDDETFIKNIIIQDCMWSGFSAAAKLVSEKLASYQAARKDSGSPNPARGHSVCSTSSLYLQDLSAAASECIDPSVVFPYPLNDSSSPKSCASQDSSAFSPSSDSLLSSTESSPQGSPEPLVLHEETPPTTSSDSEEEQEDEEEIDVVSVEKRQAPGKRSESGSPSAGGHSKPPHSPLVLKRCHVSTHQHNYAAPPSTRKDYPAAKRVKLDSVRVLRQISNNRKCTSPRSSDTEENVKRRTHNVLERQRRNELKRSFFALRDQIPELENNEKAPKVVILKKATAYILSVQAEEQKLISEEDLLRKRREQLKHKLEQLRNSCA
# Sequence of human Peroxisome Proliferator-activated Receptor delta (PPARd), PPARD (gene 5467) (Q03181 whole entry, looked up, the tested form may be a part): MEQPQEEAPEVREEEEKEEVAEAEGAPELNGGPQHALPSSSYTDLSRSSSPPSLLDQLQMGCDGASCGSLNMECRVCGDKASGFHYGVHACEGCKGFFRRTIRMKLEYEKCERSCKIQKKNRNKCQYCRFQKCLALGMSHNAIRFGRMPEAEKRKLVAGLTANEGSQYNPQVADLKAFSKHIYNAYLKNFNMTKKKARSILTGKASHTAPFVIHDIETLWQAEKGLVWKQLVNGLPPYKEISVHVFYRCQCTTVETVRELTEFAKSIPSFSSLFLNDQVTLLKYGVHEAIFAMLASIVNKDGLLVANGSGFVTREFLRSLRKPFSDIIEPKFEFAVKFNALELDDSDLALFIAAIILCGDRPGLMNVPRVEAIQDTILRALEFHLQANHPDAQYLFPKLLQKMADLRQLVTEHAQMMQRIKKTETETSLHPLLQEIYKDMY
# Sequence of human Retinoic Acid Receptor beta (RARb), RARB (gene 5915) (P10826 whole entry, looked up, the tested form may be a part): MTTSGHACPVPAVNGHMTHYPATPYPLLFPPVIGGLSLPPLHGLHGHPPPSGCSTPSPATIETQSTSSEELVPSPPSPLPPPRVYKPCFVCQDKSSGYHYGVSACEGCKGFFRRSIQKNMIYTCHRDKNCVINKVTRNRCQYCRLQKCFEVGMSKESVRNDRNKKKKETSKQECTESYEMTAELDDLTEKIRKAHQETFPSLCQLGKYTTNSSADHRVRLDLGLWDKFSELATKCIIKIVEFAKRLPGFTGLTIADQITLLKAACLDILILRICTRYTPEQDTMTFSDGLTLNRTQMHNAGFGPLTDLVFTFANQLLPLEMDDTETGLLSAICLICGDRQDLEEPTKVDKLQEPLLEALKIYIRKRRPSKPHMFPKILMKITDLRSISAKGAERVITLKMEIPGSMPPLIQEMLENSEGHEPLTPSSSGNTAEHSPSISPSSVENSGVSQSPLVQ
# Sequence of Peroxisome proliferator-activated receptor gamma (Homo sapiens) (P37231 whole entry, looked up, the tested form may be a part): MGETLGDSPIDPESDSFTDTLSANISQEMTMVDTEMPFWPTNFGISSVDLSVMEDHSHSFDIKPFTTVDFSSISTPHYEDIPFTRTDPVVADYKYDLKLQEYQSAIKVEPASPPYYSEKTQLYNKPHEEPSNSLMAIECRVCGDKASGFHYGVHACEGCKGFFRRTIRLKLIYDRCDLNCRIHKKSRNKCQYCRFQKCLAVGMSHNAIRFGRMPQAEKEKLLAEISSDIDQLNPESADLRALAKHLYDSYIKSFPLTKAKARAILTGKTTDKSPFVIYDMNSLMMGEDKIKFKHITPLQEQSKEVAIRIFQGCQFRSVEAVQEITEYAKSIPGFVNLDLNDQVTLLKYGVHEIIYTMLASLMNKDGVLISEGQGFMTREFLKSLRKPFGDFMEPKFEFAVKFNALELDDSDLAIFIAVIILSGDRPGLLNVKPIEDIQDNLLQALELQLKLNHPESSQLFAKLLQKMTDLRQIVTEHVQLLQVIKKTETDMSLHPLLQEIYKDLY
# Sequence of Nuclear receptor subfamily 1 group I member 2 (Homo sapiens) (O75469 whole entry, looked up, the tested form may be a part): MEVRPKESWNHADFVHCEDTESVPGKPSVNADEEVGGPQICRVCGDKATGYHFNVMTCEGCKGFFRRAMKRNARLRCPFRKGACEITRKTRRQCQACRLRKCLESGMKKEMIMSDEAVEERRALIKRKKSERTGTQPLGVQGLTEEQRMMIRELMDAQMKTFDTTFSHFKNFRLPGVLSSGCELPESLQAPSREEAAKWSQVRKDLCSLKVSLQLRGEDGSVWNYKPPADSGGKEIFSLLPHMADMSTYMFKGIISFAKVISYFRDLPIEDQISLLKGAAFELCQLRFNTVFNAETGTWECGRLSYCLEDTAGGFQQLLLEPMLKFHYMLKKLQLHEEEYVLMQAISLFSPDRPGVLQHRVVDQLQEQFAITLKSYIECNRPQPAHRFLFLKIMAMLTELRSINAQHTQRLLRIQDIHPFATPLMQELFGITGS
# Sequence of human Peroxisome Proliferator-activated Receptor alpha (PPARa), PPARA (gene 5465) (Q07869 whole entry, looked up, the tested form may be a part): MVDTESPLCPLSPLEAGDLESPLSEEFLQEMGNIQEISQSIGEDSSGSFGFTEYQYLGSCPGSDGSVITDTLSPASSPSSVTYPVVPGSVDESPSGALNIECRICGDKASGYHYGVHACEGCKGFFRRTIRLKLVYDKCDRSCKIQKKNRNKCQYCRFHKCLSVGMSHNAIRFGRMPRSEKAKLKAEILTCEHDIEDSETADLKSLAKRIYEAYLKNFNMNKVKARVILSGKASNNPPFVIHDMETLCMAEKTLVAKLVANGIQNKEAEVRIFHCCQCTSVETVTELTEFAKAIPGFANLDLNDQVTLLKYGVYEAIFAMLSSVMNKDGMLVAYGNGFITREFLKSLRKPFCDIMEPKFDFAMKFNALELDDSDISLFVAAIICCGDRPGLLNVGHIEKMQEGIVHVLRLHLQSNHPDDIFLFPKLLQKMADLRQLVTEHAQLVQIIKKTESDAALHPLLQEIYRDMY
# Sequence of human RAR-related Orphan Receptor gamma (RORg), RORC (gene 6097) (P51449 whole entry, looked up, the tested form may be a part): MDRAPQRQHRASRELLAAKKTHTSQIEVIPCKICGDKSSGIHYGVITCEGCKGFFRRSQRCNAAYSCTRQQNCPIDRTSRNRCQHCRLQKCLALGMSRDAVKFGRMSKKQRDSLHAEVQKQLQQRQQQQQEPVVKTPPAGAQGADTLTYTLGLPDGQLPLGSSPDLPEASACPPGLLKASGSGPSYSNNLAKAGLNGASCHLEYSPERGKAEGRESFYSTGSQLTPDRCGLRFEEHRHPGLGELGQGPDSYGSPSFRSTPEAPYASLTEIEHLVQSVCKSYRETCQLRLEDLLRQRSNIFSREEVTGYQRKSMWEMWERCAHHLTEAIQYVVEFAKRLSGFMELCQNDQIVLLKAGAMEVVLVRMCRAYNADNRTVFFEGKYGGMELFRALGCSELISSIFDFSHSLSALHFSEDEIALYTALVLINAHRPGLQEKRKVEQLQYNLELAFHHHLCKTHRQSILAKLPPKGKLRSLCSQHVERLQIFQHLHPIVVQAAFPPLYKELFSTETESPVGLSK
# Sequence of human RAR-related Orphan Receptor beta (RORb), RORB (gene 6096) (Q92753 whole entry, looked up, the tested form may be a part): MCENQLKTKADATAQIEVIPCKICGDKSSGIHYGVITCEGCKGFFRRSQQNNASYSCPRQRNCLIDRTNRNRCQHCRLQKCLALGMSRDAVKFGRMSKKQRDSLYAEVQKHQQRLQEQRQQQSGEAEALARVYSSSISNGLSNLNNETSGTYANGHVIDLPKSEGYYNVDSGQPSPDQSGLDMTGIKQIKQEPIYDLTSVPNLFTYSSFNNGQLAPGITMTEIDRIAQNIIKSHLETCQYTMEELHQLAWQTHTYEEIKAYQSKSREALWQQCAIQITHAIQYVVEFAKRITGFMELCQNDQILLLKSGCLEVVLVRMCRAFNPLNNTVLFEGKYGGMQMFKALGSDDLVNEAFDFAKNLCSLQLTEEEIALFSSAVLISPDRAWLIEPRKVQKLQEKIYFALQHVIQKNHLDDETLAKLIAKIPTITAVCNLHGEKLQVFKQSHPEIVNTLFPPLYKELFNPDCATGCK
# Sequence of human Retinoic Acid Receptor gamma (RARg), RARG (gene 5916) (P13631 whole entry, looked up, the tested form may be a part): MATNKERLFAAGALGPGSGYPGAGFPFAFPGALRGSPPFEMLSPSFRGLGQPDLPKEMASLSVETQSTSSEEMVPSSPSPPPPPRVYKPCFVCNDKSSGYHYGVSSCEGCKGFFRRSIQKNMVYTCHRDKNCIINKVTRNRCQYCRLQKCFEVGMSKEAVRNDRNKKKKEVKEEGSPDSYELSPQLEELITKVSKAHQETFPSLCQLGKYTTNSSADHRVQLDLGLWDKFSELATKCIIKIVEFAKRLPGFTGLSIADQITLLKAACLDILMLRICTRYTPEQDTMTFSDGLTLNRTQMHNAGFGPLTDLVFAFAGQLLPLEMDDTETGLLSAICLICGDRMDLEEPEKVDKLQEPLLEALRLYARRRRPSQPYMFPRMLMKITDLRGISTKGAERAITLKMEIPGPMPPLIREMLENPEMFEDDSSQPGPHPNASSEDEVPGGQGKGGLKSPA
# Sequence of Cellular tumor antigen p53 (Homo sapiens) (P04637 whole entry, looked up): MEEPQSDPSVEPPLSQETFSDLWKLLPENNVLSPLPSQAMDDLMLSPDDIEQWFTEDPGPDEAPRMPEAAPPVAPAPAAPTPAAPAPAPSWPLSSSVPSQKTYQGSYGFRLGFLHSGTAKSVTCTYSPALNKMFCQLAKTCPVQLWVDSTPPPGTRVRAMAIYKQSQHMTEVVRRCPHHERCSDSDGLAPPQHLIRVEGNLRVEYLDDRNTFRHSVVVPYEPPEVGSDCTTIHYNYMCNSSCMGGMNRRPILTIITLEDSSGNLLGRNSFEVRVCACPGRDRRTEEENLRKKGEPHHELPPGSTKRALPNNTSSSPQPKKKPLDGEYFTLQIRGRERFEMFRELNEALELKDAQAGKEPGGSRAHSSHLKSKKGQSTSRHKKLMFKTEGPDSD
smiles,measurement,setting,value
CS(=O)(=O)c1ccc(C(=O)C2C(=O)CCCC2=O)c(Cl)c1COCC(F)(F)F,outcome,[1],inactive
same,outcome,[2],inactive
same,outcome,[3],inactive
same,outcome,[4],inactive
same,outcome,[5],inactive
same,outcome,[6],inactive
C=CC(=O)[O][Sn]([CH2]CCC)([CH2]CCC)[CH2]CCC,outcome,[1],inactive
same,AC50,[2],0.111 µM (active)
same,AC50,[3],0.348 µM (active)
same,outcome,[4],inactive
same,AC50,[5],0.599 µM (active)
same,outcome,[7],inactive
same,AC50,[8],0.0934 µM (active)
same,AC50,[6],0.237 µM (active)
CC(C)[N+](=O)[O-],outcome,[1],inactive
same,outcome,[2],inactive
same,outcome,[3],inactive
same,outcome,[4],inactive
same,outcome,[7],inactive
same,outcome,[8],inactive
same,outcome,[6],inactive
same,outcome,[9],inactive
C=CCOC(N)=O,outcome,[1],inactive
same,outcome,[2],inactive
same,outcome,[3],inactive
same,outcome,[4],inactive
same,outcome,[7],inactive
same,outcome,[10],inactive
same,outcome,[8],inactive
same,outcome,[11],inactive
same,outcome,[9],inactive
CCC[N+](CCC)(CCC)CCC,outcome,[1],inactive
same,outcome,[2],inactive
same,outcome,[3],inactive
same,outcome,[4],inactive
same,outcome,[7],inactive
same,outcome,[6],inactive
same,outcome,[11],inactive
OC[P+](CO)(CO)CO,outcome,[1],inactive
same,AC50,[2],30.2 µM (active) and 26.4 µM (active)
same,outcome,[3],inactive
same,outcome,[4],inactive
same,outcome,[5],inactive
same,outcome,[7],inactive
same,outcome,[8],inactive
same,outcome,[11],inactive
O=C(CBr)c1ccc(O)cc1,outcome,[1],inactive
same,AC50,[2],41.5 µM (active)
same,outcome,[3],inactive
same,outcome,[4],inactive
same,outcome,[8],inactive
same,outcome,[6],inactive
C=CC(=O)OCC(COC(=O)C=C)(COC(=O)C=C)COC(=O)C=C,outcome,[1],inactive
same,outcome,[2],inactive
same,AC50,[3],8.16 µM (active)
same,AC50,[4],8.93 µM (active)
same,AC50,[5],100 µM (active)
same,outcome,[7],inactive
same,AC50,[8],100 µM (active)
same,outcome,[11],inactive
same,outcome,[12],inactive
same,outcome,[9],inactive
CC(C)(C1CCC(O)CC1)C1CCC(O)CC1 (stereo unspecified),outcome,[1],inactive
same,outcome,[2],inactive
same,outcome,[3],inactive
same,outcome,[4],inactive
same,outcome,[6],inactive
CCCCCCCCCCCCCl,outcome,[1],inactive
same,outcome,[2],inactive
same,outcome,[3],inactive
same,outcome,[4],inactive
same,outcome,[8],inactive
same,outcome,[6],inactive
CC(C)N(C(=O)CCl)c1ccccc1,outcome,[1],inactive
same,AC50,[2],2.75 µM (active)
same,AC50,[3],52.8 µM (active)
same,outcome,[13],inactive
same,AC50,[14],20 µM (active)
same,AC50,[15],20 µM (active)
same,AC50,[16],20 µM (active)
same,AC50,[17],25.8 µM (active)
same,AC50,[18],20 µM (active)
same,AC50,[8],3.21 µM (active)
CCOc1cc(C=O)ccc1O,outcome,[1],inactive
same,outcome,[2],inactive
same,outcome,[3],inactive
same,outcome,[4],inactive
same,outcome,[5],inactive
same,outcome,[7],inactive
same,outcome,[6],inactive
same,outcome,[12],inactive
Cc1cc(C(F)(C(F)(F)F)C(F)(F)F)ccc1NC(=O)c1cccc(I)c1C(=O)NC(C)(C)CS(C)(=O)=O,outcome,[1],inactive
same,outcome,[2],inactive
same,outcome,[3],inactive
same,outcome,[4],inactive
same,outcome,[10],inactive
same,AC50,[6],1.13 µM (active)
same,outcome,[11],inactive
C=CC(=O)NC(C)(C)CC(C)=O,outcome,[1],inactive
same,outcome,[2],inactive
same,outcome,[3],inactive
same,outcome,[4],inactive
same,outcome,[5],inactive
same,outcome,[6],inactive
same,outcome,[12],inactive
NC(=O)c1ccc(N)nc1,outcome,[1],inactive
same,outcome,[2],inactive
same,outcome,[3],inactive
same,outcome,[4],inactive
same,outcome,[5],inactive
same,outcome,[10],inactive
same,outcome,[19],inactive
same,outcome,[6],inactive
same,outcome,[11],inactive
same,outcome,[12],inactive
same,outcome,[9],inactive
CN(CCCC(O)c1cccnc1)N=O (stereo unspecified),outcome,[1],inactive
same,outcome,[2],inactive
same,outcome,[3],inactive
same,outcome,[4],inactive
same,outcome,[5],inactive
same,outcome,[10],inactive
same,outcome,[8],inactive
same,outcome,[6],inactive
Brc1ccc(Br)cc1,outcome,[1],inactive
same,outcome,[2],inactive
same,outcome,[3],inactive
same,outcome,[4],inactive
same,outcome,[5],inactive
same,outcome,[7],inactive
same,outcome,[8],inactive
same,outcome,[12],inactive
CCCSP(=S)(OCC)Oc1ccc(SC)cc1 (stereo unspecified),outcome,[1],inactive
same,outcome,[2],inactive
same,outcome,[3],inactive
same,outcome,[4],inactive
same,outcome,[5],inactive
same,AC50,[8],15.2 µM (active)
same,AC50,[6],3.65 µM (active)
Fc1cccc(Cl)c1CCl,outcome,[1],inactive
same,AC50,[2],26.3 µM (active)
same,outcome,[3],inactive
same,outcome,[7],inactive
same,AC50,[8],4.39 µM (active)
same,outcome,[6],inactive
same,outcome,[12],inactive

# — PubChem BioAssay (EPA / NIEHS)
